Data taken from PubChem BioAssay AID1159580 (chemical genetic matrix, 2015).
Out of some 5,500 compounds screened, about 2,000 (36%) were called active. About 18% were inconclusive and are not listed. No stated cut-off is given here; in the data, active means normalized growth mostly below about 0.91 (no sharp cut-off); inconclusive means no clear call, values can overlap the other calls; inactive means mostly above about 0.92. The list shows a part of the results.

Test: chemical genetic growth profiling, strain panel (AID 1159580);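 further: tested at 20 µM; growth read once vehicle control cultures reached saturation at 30 °C; 1 = growth at the plate median or of vehicle wells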
Conditions: growth OD

Measured: normalized growth

CCOC(=O)c1c(Nc2ccccc2)sc([N+](=O)[O-])c1N
active: S. cerevisiae deletion strains, locus YLR085C, strain ARP6, stronger effect = lower value 0.762 | S. cerevisiae deletion strains, locus YMR307W, strain GAS1, stronger effect = lower value 0.66 | S. cerevisiae deletion strains, locus YPL241C, strain CIN2, stronger effect = lower value 0.849
inactive: S. cerevisiae deletion strains, locus YAL013W, strain DEP1, stronger effect = lower value 0.941 | S. cerevisiae deletion strains, locus YBR229C, strain ROT2, stronger effect = lower value 1.01 | S. cerevisiae deletion strains, locus YDL101C, strain DUN1, stronger effect = lower value 1.02 | S. cerevisiae deletion strains, locus YDR150W, strain NUM1, stronger effect = lower value 0.969 | S. cerevisiae deletion strains, locus YEL061C, strain CIN8, stronger effect = lower value 0.985 | S. cerevisiae deletion strains, locus YGR078C, strain PAC10, stronger effect = lower value 0.985 | S. cerevisiae deletion strains, locus YHR030C, strain SLT2, stronger effect = lower value 0.743 | S. cerevisiae deletion strains, locus YHR087W, strain rtc3, stronger effect = lower value 0.98 | S. cerevisiae deletion strains, locus YJR043C, strain POL32, stronger effect = lower value 0.956 | S. cerevisiae deletion strains, locus YJR075W, strain HOC1, stronger effect = lower value 0.949 | S. cerevisiae deletion strains, locus YKL190W, strain CNB1, stronger effect = lower value 0.977 | S. cerevisiae deletion strains, locus YLR039C, strain RIC1, stronger effect = lower value 0.964 | S. cerevisiae deletion strains, locus YLR058C, strain SHM2 (second series), stronger effect = lower value 1 | S. cerevisiae deletion strains, locus YLR262C, strain YPT6, stronger effect = lower value 0.965 | S. cerevisiae deletion strains, locus YML094W, strain GIM5, stronger effect = lower value 0.961 | S. cerevisiae deletion strains, locus YMR219W, strain ESC1, stronger effect = lower value 0.998 | S. cerevisiae deletion strains, locus YMR263W, strain SAP30, stronger effect = lower value 0.931 | S. cerevisiae deletion strains, locus YNL153C, strain GIM3, stronger effect = lower value 0.986 | S. cerevisiae deletion strains, locus YNL298W, strain CLA4 (second series), stronger effect = lower value 0.917 | S. cerevisiae deletion strains, locus YNL322C, strain KRE1, stronger effect = lower value 0.985 | S. cerevisiae deletion strains, locus YNR030W, strain Alg12, stronger effect = lower value 0.952 | S. cerevisiae deletion strains, locus YPL055C, strain LGE1, stronger effect = lower value 0.846 | S. cerevisiae deletion strains, locus YPR135W, strain CTF4, stronger effect = lower value 0.783 | S. cerevisiae strains, strain wild type, stronger effect = lower value 0.977
